Screening data (PubChem BioAssay)
This is a sample that favours compounds with a hit; in the whole collection about 21% have one here.
Pf growth 96h – inhibits malaria parasite growth, 96 h; P. falciparum luciferase reporter growth, 96 h; Potency, µM (series often up to 28.7 µM), hits mostly inhibitors; hit rate 6.9% among 320,000; AID 504834
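96 h incubation, 37 C, 5% CO2, of luciferase-reporter P. falciparum-infected RBCs (2% hematocrit, 0.05% parasitemia final) with test compounds; endpoint luminescence.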
Sm TGR inh – inhibitors of Schistosoma mansoni thioredoxin glutathione reductase; Q962Y6; purified TGR, DTNB reduction, TNB absorbance 405 nm; Potency, µM (series often up to 114 µM), usual class: inhibitors; hit rate 3% among 360,000; AID 485364; note: nearly all actives have a fitted effect of over 60% in size
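Kinetic colorimetric format: TGR-catalysed, NADPH-driven DTNB reduction monitored via TNB absorbance. Enzyme dispensed at 20 nM; compound exposure 15 min at room temperature before reaction start.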
Pf growth 48h – P. falciparum growth inhibition at 48 hours (one generation). P. falciparum luciferase growth in erythrocytes, 48 h. hit rate 5.9% among 310,000. Potency, µM (top dose mostly 28.7 µM), most hits filed as inhibitors
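In quantitative HTS format, infected erythrocytes bearing luciferase-reporter parasites were treated for a single generation at 37 C. Luminescence after adding detection reagent served as the growth measure.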
Cycloheximide cs – counter-screen hit for Shiga toxin inhibitors, cycloheximide; cell reporter, cycloheximide protein synthesis inhibition counterscreen; AID 2314; max response, %; hit rate 12% among 300,000; in the data active = max response mostly above about 13%, no sharp cut-off; inactive = mostly below about 14%; note: read at 38.3 µM for the half of the compounds with a filed dose
Shiga toxin inh – inhibitors of Shiga toxin in Vero cells | inhibition, % at 38.7 µM | Vero cells, Shiga toxin protein synthesis inhibition reporter | hit rate 9.2% among 290,000; in the data active = inhibition mostly above about 28%, no sharp cut-off; inactive = mostly below about 43%
NS1 inh – influenza NS1 inhibition; Potency, µM (doses to about 46.1 µM); hit rate 0.4% among 270,000; AID 2326; calls by dose curve; note: actives are rising curves; nearly all actives have a fitted effect of over 50% in size
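Compounds were scored for reversing the slow growth caused by influenza A NS1 in S. cerevisiae, measured by optical density at 600 nm. Assay medium contained 2% galactose at pH 6.0; NS1-free yeast of the same strain were the positive control.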
A number is an active result; - = inactive; ? = inconclusive; . = no result shown. Unless noted, calls come from the whole dose curve; as a rule, active = well fitted curve in the direction sought with a large enough effect; inconclusive = small, poorly fitted or top-dose-only effect, or another doubt; inactive = no such curve, though single readings can be large; an effect the other way counts as inactive or inconclusive.

SMILES	Pf growth 96h	Sm TGR inh	Pf growth 48h	Cycloheximide cs	Shiga toxin inh	NS1 inh
Cc1ccc(NC(=O)C2CCCN2C(=O)OCc2ccccc2)c(O)c1 (stereo unspecified)	5.2µM	-	?	-	-	-
c1ccc(CSc2nnc3c(n2)OC(c2ccco2)Nc2ccccc2-3)cc1 (stereo unspecified)	-	11.2µM	?	26.0	86.3	-
Cc1ccc(Cn2ncc3c4sc(C)cc4n(C)c3c2=O)cc1	.	.	.	-	-	.
O=C(CSc1ccccn1)Nc1ccc2[nH]c(=O)[nH]c2c1	-	-	-	.	.	.
COc1cc(C)ccc1OCCOc1c(Cl)cc(Cl)cc1Cl	-	-	?	-	-	-
COc1ccc(Cl)cc1C(=O)NC(C)C	-	-	-	-	-	.
CN(Cc1cn(Cc2ccccc2)nc1-c1ccc2c(c1)OCO2)Cc1nccn1C	15µM	-	?	-	-	-
CN(CC(=O)NCC1CCCCC1)S(=O)(=O)c1ccc(F)cc1	-	-	-	-	-	-
Cc1ccc(OCC(=O)NCc2ccccn2)c(Br)c1	.	-	-	31	78	-
COc1ccccc1NC(=O)CSc1nc(=O)n(CCN2CCOCC2)c2c1CCC2	-	-	-	.	.	.
CC(=O)Nc1ccc(OCC(O)Cn2cccn2)cc1 (stereo unspecified)	-	-	-	-	-	-
O=C(NCCNc1ccc(Cl)cc1[N+](=O)[O-])c1ccccc1F	?	-	-	12	-	-
Cc1cc(C(=O)CSc2nnc(-c3cccc(F)c3)n2N)c(C)n1Cc1ccc2c(c1)OCO2	17µM	-	12µM	-	-	?
COc1ccc2[nH]c(C)c(CCN(Cc3cccs3)C(=S)Nc3cccc(F)c3)c2c1	0.738µM	?	0.37µM	-	-	?
CCC(Sc1nc2c(sc3ccccc32)c(=O)n1CCCC(=O)NC1CCCC1)C(=O)Nc1cccc(OC)c1 (stereo unspecified)	.	-	.	.	.	.
CCOP(=O)(OCC)/C(C#N)=C/c1ccoc1	-	45µM	-	-	-	-
Cc1ccc(C)c(NC(=O)Nc2nnc(N(CC(C)C)CC(C)C)s2)c1	.	-	.	.	.	.
Nc1ccc(-c2nc3ccccc3o2)cc1	-	-	-	57	91	-
Cc1ccc(NC2=CC(=O)CC(C)(C)C2)cc1F	-	-	-	-	-	-
O=C(COc1coc(CN2CCN(c3ccc(F)cc3)CC2)cc1=O)NCC1CCCO1 (stereo unspecified)	-	-	-	.	.	.
O=C1CCCCN1CCC(=O)N1CCCC(N2CCN(c3cccc(Cl)c3)CC2)C1 (stereo unspecified)	-	-	-	24.1	35.4	-
Nc1ccc(C(=O)N2CCN(S(=O)(=O)c3ccc4c(c3)OCCO4)CC2)cc1[N+](=O)[O-]	-	-	-	-	-	-
Cc1ccc(NC(=O)c2c(C)nc3sc(C(=O)Nc4ccc(F)cc4)c(N)c3c2-c2ccccc2Cl)c(C)c1	.	-	.	.	.	.
Cc1ccc(S(=O)(=O)Nc2cccc(CP(=O)(c3ccccc3)c3ccccc3)c2)cc1	9.3µM	-	3.3µM	-	-	-
Cc1c(C(=O)Oc2cccc3ccccc23)cnn1-c1ccccc1	.	-	-	45.4	151.2	-
SMILES	Pf growth 96h	Sm TGR inh	Pf growth 48h	Cycloheximide cs	Shiga toxin inh	NS1 inh
CCN(CC)C(=S)SCC(=O)c1ccccc1	-	-	-	62	68	-
CC(C)(C)C(O)C(Oc1ccc(Cl)cc1)n1cncn1 (stereo unspecified)	-	-	?	-	-	-
CCCn1c(CCC(=O)O)ccc1-c1ccccc1	-	-	-	-	-	.
Cc1cccc2c1=NC(=O)/C(=C/c1c(O)[nH]c(=O)[nH]c1=O)C=2	?	35.5µM	-	-	-	-
O=C(NC1CCCCC1)c1ccc(S(=O)(=O)NCc2ccco2)cc1	-	44.7µM	-	-	-	-
O=C(Nc1ccc(F)cc1)c1cc(-c2ccccn2)nc2c(Cl)cccc12	-	-	-	-	-	-
CCNc1ccc2noc3c2c1C(=O)c1ccccc1-3	?	-	-	-	-	-
CCc1ccc(NC(=O)CSc2nc3ccsc3c(=O)n2CCC(=O)O)cc1	7.4µM	-	-	-	-	-
CCS(=O)(=O)N1CCc2cc(C(=O)Nc3ccc(OC)cc3OC)ccc21	.	-	.	.	.	.
O=C(CSc1nc2ccccc2c(=O)n1Cc1ccco1)N1CCCCCC1	-	-	5.2µM	17	-	-
O=C(CCSCc1ccc(Cl)cc1)NCCc1ccccc1	-	-	-	-	-	-
C=CCOC(Cn1ccnc1)c1ccc(Cl)cc1Cl (stereo unspecified)	3.38µM	-	4.15µM	.	.	.
CCN(CC)S(=O)(=O)c1cccc(NC(=O)COC(=O)/C=C/c2ccco2)c1	-	22µM	-	-	-	-
OC(COc1ccc(Cl)cc1Cl)Cn1ccnc1 (stereo unspecified)	-	-	.	13.2	-	-
O=S(=O)(Nc1cccc2cccnc12)c1ccc(Br)cc1	.	.	.	-	-	.
CC(=O)c1c(C)[nH]c(C(=O)CSc2nnc(-c3ccccc3)n2Cc2ccc3c(c2)OCO3)c1C	.	-	?	-	-	-
Brc1cc(Br)c2nc(-c3ccc(N4CCOCC4)cc3)ccc2c1	-	?	-	38	55	-
CCOC(=O)CN1C(=O)C(Sc2n[nH]c(-c3cccc(C)c3)n2)CCc2ccccc21 (stereo unspecified)	9.28µM	-	13.1µM	-	-	-
